High-throughput results as filed in PubChem.
The list is not random: actives were taken first. Their share in the collection is about 2.2%.
EWS-Fli block: EWS/Fli transcriptional activity inhibition. A673 NR0B1-luciferase reporter, viability-normalised. inhibition, % at 12.6 µM. hit rate 0.67% among 350,000;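 active means mean inhibition of at least 50% after viability correction, with every replicate also passing that limit; inconclusive means mean reaches 50% but only one of two replicates passes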;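 further: firefly luciferase signal divided by Alamar Blue viability fluorescence both relative to DMSO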
Shn3 3UTR inh: reduces Shn3 3'UTR luciferase signal in osteoblasts; Clone20 osteoblast Shn3 3'UTR firefly luciferase, 24 h; inhibition, % at 12.5 µM; hit rate 0.52% among 360,000;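 active means mean inhibition of at least 75% with every replicate also reaching 75%; inconclusive means mean inhibition at least 75% but some replicate below; inactive means mean inhibition below 75%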;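 further: 0% = median of neutral control wells and 100% = pilot-screen positive control compound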
LGR2 antag: inhibitors of bursicon-induced Drosophila LGR2 receptor cAMP signaling; HEK293 LGR2, CRE-luciferase, bursicon-stimulated, 4 h; inhibition, % at 9.99 µM; hit rate 0.35% among 380,000; AID 720647;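 active means drop in luminescence signal, shown as inhibition above about 50% in the replicate tests, limit read from the data, passing the limit was not always enough; inconclusive means probably only some replicates passing the limit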;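 further: agonist challenge used bursicon conditioned medium at about half maximal strength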
PAX8 inh HTS: lowers PAX8-driven luciferase in RMG-I cells. hit rate 1.2% among 360,000. inhibition, % at 12.6 µM. RMG-I TPO-luciferase reporter, SteadyGlo, 24 h;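 active means mean replicate inhibition at least 60% with every replicate also reaching 60%; inconclusive means only one of the two criteria is met; inactive means mean below 60% and not all replicates reaching 60%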;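 further: luciferase light reporting Pax8 driven TPO promoter activity; plate controls were median of neutral control wells for no effect and mitoxantrone controls for full effect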
TRPM1 prom inh: MITF TRPM1 promoter inhibition in SK-MEL-5 cells; hit rate 0.83% among 330,000; SK-MEL-5 TRPM1 promoter luciferase, 24 h; inhibition, % at 12.5 µM; AID 488899;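 active means mean inhibition across replicates of 60% or more, whatever share of single replicates reaches that level; inconclusive means some that reach 60%, reason not given; inactive means mean inhibition across replicates below 60%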
LMP1 NFkB inh: reduces LMP1-driven NF-kappaB luciferase signal; LMP1-induced NF-kappaB luciferase reporter cells, luminescence; AID 504558; inhibition, % at 12.5 µM; hit rate 0.69% among 350,000; in the data active means inhibition above about 41%; inconclusive means no clear call, values can overlap the other calls;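 further: 0% = neutral control wells and 100% = reference inhibitor control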
* = called active by the depositor; u = inconclusive; x = no result shown; ! = not confirmed by another sample.

SMILES	EWS-Fli block	Shn3 3UTR inh	LGR2 antag	PAX8 inh HTS	TRPM1 prom inh	LMP1 NFkB inh
CO[C@@H]1CN(C)C(=O)c2ccc(NS(C)(=O)=O)cc2OC[C@@H](C)NC[C@@H]1C	0	x	-14	x	x	x
N/C(=N\OC(=O)c1ccc2ccccc2c1)c1ccccn1	80*	66	97*	75*	36	56*
C[C@H](O)C#Cc1ccc2c(c1)O[C@H](CN(C)C(=O)c1ccccc1)[C@@H](C)CN([C@@H](C)CO)S2(=O)=O	-9	x	-5	x	x	x
Cc1cc(C(=O)Nc2cc(C(F)(F)F)ccc2N2CCOCC2)no1	x	15	-22	-4	-8	-1
COc1ccc(NC(=O)N2CCCCN3[C@H](CO)[C@H](c4ccc(C#Cc5ccccc5)cc4)[C@H]3C2)cc1	3	x	x	82*	x	x
COc1cccc(/C=N/Nc2ccc([N+](=O)[O-])cn2)c1O	-27	79	67*	91*	12	52*
C[C@@H]1CN([C@@H](C)CO)C(=O)c2cc(C#CC3(O)CCCC3)cnc2O[C@H]1CN(C)C(=O)C1CCC1	-2	x	7	4	x	x
O=C(CCCc1c[nH]c2ccccc12)NCCc1c[nH]c2ccccc12	x	4	2	37	25	-10
CC(=O)N1/C(=C/c2ccc(N(C)C)cc2)C(=O)c2ccccc21	29	-16	75*	18	33	28
C[C@@H]1[C@@H](Sc2ccccc2)CC(=O)O[C@@H]1c1ccc(-c2ccccc2)cc1	13	-24	42	24	11	2
CC[C@@H](C)[C@@H]1CN([C@@H](CN2CCC[C@H]2CN2C(N)=NC[C@H]2C(C)C)C(C)C)C(=N)N1CCCC1CCCC1	-6	-8	8	84*	-1	2
CCCN1[C@@H]2c3ccc(-c4ccc(F)cc4)c(=O)n3C[C@H]1[C@H](CO)[C@H]2C(=O)NCC1CC1	-1	x	3	-13	x	x
C[C@@H]1CN([C@@H](C)CO)C(=O)Cc2cc(NS(=O)(=O)c3cccs3)ccc2O[C@H]1CN(C)Cc1ccccc1	12	x	-2	7	x	x
OC1CC2CCC(C1)N2CCCN1c2ccccc2Sc2ccc(Cl)cc21 (configuration not stated)	25	64	19	22	91*	-11
C[C@H](CO)N1C[C@H](C)[C@@H](CN(C)C(=O)Nc2cccc3ccccc23)OCCCC[C@H](C)Oc2ccc(NS(=O)(=O)c3ccc(Cl)cc3)cc2C1=O	11	x	15	42	x	x
O=C(COC(=O)c1cccs1)c1ccc2c(c1)OCCO2	-27	-21	82*	x	-46	-16
O=C(C[C@@H]1C=C[C@@H](NS(=O)(=O)c2ccccc2)[C@H](CO)O1)N1CCC(Cc2ccccc2)CC1	8	x	10	0	x	x
CC(C)NC(=O)CCCn1cc([N+](=O)[O-])cn1	8	-13	x	2	3	1
COc1ccc(S(=O)(=O)N(C)C[C@H]2Oc3cc(C#CC4CCCC4)ccc3S(=O)(=O)N([C@@H](C)CO)C[C@@H]2C)cc1	7	x	15	90*	x	x
C[C@H](CO)N1C[C@H](C)[C@@H](CN(C)S(=O)(=O)c2ccc(-c3ccccc3)cc2)OCc2cn(nn2)CCCC1=O	10	-8	-16	76*!	x	4
CC(C)NC(=O)N(C)C[C@H]1Oc2cc(C#CCN(C)C)ccc2S(=O)(=O)N([C@H](C)CO)C[C@H]1C	-9	x	15	x	x	x
C[C@@H]1CN([C@H](C)CO)C(=O)c2cc(N(C)C)ccc2O[C@@H]1CN(C)C	-2	x	-5	-16	x	x
Cc1noc(C)c1S(=O)(=O)Nc1ccc2c(c1)C(=O)N([C@@H](C)CO)C[C@@H](C)[C@H](CN(C)S(=O)(=O)c1ccc(Cl)cc1)OCCCC[C@@H](C)O2	12	x	3	36	x	x
COc1ccc(-c2cnc3c(c2)C(=O)N([C@H](C)CO)C[C@H](C)[C@H](CN(C)C(=O)C2CCCCC2)O3)cc1	-4	x	8	1	x	x
C=C(C)c1cccc(C(C)(C)NC(=O)N2CCN(c3ccccc3)CC2)c1	6	19	5	-4	5	-9
CC(C)C#Cc1ccc2c(c1)O[C@H](CN(C)C(=O)c1cccc(F)c1)[C@H](C)CN([C@H](C)CO)S2(=O)=O	-5	x	16	x	x	x
COc1cccc2c1C(=O)C=C(C)C2=O	24	60	20	28	u	-11
N#Cc1ccc(-c2cccs2)nc1SCc1cccnc1	54*	x	-8	50	x	x
